Results taken from paper PMC7862700, “An all-to-all approach to the identification of sequence-specific readers for epigenetic DNA modifications on cytosine”.

Assays:
Test in all cases: DAPPL (digital affinity profiling via proximity ligation, sequencing); 10 mM Tris-HCl pH 7.5, 50 mM NaCl, 1 mM DTT, 4% glycerol, room temperature, 30 min; GST-TFs on glutathione beads, 16-mer random dsDNA library, 0.1% formaldehyde crosslink after washing; high values mean tight binding
[1] = biological target: T1, FLI1 (Homo sapiens, UniProt Q01543 1-452); conditions: protein: recombinant; tags: N-terminal GST; dsDNA, one strand shown
T1 sequence: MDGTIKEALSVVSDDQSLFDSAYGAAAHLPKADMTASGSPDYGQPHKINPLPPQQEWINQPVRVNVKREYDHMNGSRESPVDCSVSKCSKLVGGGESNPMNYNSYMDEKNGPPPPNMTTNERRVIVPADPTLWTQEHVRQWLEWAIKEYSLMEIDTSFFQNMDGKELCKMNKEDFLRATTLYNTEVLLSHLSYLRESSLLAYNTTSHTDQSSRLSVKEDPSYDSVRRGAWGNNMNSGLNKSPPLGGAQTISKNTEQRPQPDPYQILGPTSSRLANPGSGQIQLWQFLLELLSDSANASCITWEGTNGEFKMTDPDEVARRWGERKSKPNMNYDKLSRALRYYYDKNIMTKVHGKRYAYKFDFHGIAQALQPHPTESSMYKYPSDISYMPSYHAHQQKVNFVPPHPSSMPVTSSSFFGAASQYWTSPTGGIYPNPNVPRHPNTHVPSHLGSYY
Summary of the method: (§1)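 Sequencing on an Illumina NextSeq500 followed washing, crosslinking with 0.1% formaldehyde, proximity ligation (BsaI/T4 ligase, 1 h, 37 °C) and PCR amplification of pools that had been incubated for 30 min at room temperature with 200 nmole of a random double-stranded 16-mer DNA library in Tris/NaCl/DTT/glycerol buffer. Each pool held DNA-barcoded human transcription factors, expressed in yeast as GST fusions and captured on glutathione beads, plus a tag-only sample. Binding signal is a hexamer's read frequency for a factor divided by its frequency in the tag-only sample.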

[2] = biological target: T2, ELK1 (Homo sapiens, UniProt P19419 1-428); conditions: protein: recombinant; tags: N-terminal GST; dsDNA, one strand shown
T2 sequence: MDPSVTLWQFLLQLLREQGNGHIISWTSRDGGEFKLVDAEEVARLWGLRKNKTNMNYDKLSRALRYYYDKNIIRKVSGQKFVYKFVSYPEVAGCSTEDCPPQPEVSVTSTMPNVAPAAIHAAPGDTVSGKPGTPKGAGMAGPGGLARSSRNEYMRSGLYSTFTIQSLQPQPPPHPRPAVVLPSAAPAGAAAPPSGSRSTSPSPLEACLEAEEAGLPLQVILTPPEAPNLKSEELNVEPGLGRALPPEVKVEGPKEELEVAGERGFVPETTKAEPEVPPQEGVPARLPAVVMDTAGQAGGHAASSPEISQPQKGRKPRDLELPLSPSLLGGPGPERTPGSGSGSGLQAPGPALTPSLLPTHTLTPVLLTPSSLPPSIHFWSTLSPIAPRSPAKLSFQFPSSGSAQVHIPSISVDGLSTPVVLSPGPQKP
Summary of the method: as §1

[3] = biological target: T3, GABPA (Homo sapiens, UniProt Q06546 1-454); conditions: protein: recombinant; tags: N-terminal GST; dsDNA, one strand shown
T3 sequence: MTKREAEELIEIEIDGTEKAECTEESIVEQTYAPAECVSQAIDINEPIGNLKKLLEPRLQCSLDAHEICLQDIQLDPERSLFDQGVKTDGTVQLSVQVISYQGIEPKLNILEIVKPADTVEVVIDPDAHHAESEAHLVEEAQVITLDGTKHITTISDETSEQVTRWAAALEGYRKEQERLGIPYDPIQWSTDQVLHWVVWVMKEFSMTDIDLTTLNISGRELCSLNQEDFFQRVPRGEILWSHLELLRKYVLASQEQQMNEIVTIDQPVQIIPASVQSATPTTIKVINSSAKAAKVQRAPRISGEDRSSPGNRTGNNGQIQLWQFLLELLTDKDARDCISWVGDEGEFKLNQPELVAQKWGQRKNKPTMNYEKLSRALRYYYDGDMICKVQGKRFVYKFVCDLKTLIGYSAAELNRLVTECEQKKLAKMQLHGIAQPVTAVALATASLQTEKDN
Summary of the method: as §1

[4] = biological target: T4, ERG (Homo sapiens, UniProt P11308 1-479); conditions: protein: recombinant; tags: N-terminal GST; dsDNA, one strand shown
T4 sequence: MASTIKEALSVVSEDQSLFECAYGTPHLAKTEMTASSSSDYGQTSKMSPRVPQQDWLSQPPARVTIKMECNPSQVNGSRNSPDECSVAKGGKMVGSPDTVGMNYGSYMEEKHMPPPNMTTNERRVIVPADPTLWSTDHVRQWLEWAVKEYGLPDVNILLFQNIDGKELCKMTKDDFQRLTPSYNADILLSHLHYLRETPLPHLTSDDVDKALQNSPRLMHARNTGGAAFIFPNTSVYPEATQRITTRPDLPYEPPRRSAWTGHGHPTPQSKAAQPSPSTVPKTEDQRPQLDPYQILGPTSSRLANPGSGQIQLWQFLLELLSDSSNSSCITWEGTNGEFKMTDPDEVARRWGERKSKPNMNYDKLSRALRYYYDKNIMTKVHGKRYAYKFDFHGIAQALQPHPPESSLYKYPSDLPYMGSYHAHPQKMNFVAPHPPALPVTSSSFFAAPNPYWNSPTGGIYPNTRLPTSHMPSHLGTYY
Summary of the method: as §1

[5] = biological target: ELF1 (Homo sapiens, UniProt P32519 1-619); conditions: protein: recombinant; tags: N-terminal GST; dsDNA, one strand shown
Summary of the method: as §1

[6] = biological target: T5, EHF (Homo sapiens, UniProt Q9NZC4 1-300); conditions: protein: recombinant; tags: N-terminal GST; dsDNA, one strand shown
T5 sequence: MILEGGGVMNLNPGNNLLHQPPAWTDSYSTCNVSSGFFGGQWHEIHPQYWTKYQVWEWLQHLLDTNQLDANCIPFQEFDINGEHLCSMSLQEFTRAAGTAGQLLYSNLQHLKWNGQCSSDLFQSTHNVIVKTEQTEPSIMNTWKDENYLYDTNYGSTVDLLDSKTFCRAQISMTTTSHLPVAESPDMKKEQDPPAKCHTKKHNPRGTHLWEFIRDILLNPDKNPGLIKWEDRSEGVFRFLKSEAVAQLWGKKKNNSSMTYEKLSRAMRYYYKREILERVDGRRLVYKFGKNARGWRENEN
Summary of the method: as §1

[7] = biological target: SPI1 (Homo sapiens, UniProt P17947 1-270); conditions: protein: recombinant; tags: N-terminal GST; dsDNA, one strand shown
Summary of the method: as §1

[8] = biological target: SPIB (Homo sapiens, UniProt Q01892 1-262); conditions: protein: recombinant; tags: N-terminal GST; dsDNA, one strand shown
Summary of the method: as §1

[9] = biological target: T6, ELK3 (Homo sapiens, UniProt P41970 1-407); conditions: protein: recombinant; tags: N-terminal GST; dsDNA, one strand shown
T6 sequence: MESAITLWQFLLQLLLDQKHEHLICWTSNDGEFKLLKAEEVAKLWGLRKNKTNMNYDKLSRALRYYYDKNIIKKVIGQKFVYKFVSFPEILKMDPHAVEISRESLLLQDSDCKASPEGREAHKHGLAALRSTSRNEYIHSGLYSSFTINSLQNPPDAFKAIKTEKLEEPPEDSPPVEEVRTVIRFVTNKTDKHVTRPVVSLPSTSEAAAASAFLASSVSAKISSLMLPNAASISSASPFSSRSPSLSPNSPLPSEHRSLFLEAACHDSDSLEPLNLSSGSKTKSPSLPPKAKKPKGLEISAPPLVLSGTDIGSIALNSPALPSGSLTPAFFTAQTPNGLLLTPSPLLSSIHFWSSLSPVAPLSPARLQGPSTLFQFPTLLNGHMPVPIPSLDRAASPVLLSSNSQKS
Summary of the method: as §1

[10] = biological target: T7, FEV (Homo sapiens, UniProt Q99581 1-238); conditions: protein: recombinant; tags: N-terminal GST; dsDNA, one strand shown
T7 sequence: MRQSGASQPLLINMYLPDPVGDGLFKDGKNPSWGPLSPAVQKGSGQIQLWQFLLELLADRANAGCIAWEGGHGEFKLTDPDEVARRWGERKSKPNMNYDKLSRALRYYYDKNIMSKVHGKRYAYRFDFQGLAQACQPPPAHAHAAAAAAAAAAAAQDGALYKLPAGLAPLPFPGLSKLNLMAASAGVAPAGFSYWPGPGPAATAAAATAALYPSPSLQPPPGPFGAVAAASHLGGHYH
Summary of the method: as §1

[11] = biological target: ETV5 (Homo sapiens, UniProt P41161 1-510); conditions: protein: recombinant; tags: N-terminal GST; dsDNA, one strand shown
Summary of the method: as §1

[12] = biological target: HSF1 (Homo sapiens, UniProt Q00613 1-529); conditions: protein: recombinant; tags: N-terminal GST; chain copies: 3; dsDNA, one strand shown
Summary of the method: as §1

[13] = biological target: T8, SPIC (Homo sapiens, UniProt Q8N5J4 1-248); conditions: protein: recombinant; tags: N-terminal GST; dsDNA, one strand shown
T8 sequence: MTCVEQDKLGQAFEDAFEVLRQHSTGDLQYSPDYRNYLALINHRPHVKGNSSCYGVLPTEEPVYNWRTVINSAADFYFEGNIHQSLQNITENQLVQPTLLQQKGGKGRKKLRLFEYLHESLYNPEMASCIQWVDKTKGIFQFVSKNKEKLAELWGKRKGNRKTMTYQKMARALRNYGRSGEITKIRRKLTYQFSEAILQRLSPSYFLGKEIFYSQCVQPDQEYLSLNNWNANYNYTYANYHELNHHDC
Summary of the method: as §1

[14] = biological target: ELF4 (Homo sapiens, UniProt Q99607 1-663); conditions: protein: recombinant; tags: N-terminal GST; dsDNA, one strand shown
Summary of the method: as §1

[15] = biological target: T9, ELK4 (Homo sapiens, UniProt P28324-2 1-405); conditions: protein: recombinant; tags: N-terminal GST; dsDNA, one strand shown
T9 sequence: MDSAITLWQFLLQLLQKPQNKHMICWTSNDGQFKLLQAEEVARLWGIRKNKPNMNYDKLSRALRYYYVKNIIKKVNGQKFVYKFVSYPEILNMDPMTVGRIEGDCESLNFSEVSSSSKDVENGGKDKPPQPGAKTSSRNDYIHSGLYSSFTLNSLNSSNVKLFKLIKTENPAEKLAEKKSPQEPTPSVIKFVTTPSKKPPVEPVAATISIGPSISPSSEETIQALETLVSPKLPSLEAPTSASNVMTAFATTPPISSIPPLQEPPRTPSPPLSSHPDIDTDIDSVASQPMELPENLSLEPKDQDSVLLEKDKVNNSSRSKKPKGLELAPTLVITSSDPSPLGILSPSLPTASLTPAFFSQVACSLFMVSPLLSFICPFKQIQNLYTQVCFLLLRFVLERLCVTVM
Summary of the method: as §1

[16] = biological target: T10, ETV2 (Homo sapiens, UniProt O00321 1-342); conditions: protein: recombinant; tags: N-terminal GST; dsDNA, one strand shown
T10 sequence: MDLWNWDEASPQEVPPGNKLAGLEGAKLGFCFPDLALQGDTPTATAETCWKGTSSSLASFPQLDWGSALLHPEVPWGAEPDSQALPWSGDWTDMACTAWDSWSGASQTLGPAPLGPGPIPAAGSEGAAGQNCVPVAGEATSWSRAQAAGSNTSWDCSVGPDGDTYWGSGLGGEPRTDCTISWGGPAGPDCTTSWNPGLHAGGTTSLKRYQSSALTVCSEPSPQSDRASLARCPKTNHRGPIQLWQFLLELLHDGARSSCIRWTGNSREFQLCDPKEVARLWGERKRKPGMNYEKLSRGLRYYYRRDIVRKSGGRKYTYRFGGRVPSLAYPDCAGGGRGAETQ
Summary of the method: as §1

[17] = biological target: T11, ELF3 (Homo sapiens, UniProt P78545 1-371); conditions: protein: recombinant; tags: N-terminal GST; dsDNA, one strand shown
T11 sequence: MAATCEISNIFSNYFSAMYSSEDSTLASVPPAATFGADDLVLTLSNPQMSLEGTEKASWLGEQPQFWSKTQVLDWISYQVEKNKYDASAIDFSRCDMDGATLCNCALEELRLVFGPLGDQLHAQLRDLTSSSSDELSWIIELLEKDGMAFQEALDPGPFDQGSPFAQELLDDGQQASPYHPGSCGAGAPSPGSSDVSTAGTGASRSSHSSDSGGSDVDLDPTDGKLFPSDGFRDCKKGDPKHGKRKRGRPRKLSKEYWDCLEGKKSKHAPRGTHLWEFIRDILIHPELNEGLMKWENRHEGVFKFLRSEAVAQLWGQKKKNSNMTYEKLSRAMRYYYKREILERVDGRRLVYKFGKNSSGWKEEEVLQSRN
Summary of the method: as §1

[18] = biological target: CRX (Homo sapiens, UniProt O43186 1-299); conditions: protein: recombinant; tags: N-terminal GST; dsDNA, one strand shown
Summary of the method: as §1

[19] = biological target: ETV1 (Homo sapiens, UniProt P50549 1-477); conditions: protein: recombinant; tags: N-terminal GST; dsDNA, one strand shown
Summary of the method: as §1

Sequence of SPIB (Q01892 whole entry): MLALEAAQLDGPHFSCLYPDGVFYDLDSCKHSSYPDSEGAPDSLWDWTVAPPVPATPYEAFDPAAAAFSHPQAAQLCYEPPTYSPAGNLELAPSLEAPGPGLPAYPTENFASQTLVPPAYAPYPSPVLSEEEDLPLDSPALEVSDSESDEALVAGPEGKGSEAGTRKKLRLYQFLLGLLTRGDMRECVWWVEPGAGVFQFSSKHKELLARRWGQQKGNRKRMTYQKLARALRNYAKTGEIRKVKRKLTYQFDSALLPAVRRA
Sequence of ETV1 (P50549 whole entry): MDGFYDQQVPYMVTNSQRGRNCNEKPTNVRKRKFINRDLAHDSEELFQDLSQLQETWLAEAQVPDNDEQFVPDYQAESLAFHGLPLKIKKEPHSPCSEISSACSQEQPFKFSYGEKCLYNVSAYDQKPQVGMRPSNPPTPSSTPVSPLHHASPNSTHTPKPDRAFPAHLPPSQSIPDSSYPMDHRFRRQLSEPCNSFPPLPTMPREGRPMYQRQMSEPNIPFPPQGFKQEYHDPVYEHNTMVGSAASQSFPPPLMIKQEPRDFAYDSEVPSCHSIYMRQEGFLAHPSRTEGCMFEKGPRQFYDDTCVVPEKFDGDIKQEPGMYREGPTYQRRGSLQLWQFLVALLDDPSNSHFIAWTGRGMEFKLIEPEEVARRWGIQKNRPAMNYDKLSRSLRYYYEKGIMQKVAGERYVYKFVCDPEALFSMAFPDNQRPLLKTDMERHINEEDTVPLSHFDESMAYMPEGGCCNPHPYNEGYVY
Sequence of CRX (O43186 whole entry): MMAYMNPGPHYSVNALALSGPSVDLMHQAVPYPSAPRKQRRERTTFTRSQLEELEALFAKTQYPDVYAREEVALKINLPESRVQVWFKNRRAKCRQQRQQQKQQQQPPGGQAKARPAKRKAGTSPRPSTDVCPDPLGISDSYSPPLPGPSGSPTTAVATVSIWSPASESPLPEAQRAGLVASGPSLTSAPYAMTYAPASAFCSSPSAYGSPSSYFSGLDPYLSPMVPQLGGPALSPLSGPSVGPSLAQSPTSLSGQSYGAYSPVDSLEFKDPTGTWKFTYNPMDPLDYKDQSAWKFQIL
Sequence of HSF1 (Q00613 whole entry): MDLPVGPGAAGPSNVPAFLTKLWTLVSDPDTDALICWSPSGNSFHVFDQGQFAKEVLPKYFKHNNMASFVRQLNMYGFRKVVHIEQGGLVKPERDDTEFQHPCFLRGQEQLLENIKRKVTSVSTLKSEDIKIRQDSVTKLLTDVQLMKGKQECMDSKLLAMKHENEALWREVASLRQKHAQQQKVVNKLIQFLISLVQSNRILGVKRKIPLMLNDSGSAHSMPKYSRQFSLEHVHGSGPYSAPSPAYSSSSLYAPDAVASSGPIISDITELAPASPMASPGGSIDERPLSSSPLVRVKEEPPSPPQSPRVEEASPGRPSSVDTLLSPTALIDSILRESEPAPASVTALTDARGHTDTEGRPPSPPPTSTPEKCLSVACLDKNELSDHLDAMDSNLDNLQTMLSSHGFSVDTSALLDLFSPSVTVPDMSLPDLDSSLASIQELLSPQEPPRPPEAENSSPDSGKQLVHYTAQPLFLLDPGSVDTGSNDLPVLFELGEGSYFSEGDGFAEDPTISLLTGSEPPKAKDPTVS
Sequence of ELF4 (Q99607 whole entry): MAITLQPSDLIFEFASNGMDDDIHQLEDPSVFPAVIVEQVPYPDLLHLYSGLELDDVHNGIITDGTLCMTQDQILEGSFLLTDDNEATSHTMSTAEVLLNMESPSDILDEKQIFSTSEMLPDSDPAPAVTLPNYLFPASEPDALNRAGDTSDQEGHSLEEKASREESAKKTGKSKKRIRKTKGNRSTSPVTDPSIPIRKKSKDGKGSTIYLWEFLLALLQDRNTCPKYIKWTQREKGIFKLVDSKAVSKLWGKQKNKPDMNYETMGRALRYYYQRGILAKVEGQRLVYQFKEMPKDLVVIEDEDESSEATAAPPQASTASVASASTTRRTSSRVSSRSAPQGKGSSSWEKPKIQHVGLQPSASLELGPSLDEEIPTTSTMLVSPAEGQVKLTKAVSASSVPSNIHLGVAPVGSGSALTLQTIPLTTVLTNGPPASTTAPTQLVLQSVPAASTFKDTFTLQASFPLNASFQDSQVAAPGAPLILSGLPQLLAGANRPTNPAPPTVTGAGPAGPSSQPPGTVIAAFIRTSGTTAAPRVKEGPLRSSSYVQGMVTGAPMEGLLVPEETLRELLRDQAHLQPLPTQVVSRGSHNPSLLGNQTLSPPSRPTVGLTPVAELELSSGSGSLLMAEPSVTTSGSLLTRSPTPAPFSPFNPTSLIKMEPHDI
Sequence of ETV5 (P41161 whole entry): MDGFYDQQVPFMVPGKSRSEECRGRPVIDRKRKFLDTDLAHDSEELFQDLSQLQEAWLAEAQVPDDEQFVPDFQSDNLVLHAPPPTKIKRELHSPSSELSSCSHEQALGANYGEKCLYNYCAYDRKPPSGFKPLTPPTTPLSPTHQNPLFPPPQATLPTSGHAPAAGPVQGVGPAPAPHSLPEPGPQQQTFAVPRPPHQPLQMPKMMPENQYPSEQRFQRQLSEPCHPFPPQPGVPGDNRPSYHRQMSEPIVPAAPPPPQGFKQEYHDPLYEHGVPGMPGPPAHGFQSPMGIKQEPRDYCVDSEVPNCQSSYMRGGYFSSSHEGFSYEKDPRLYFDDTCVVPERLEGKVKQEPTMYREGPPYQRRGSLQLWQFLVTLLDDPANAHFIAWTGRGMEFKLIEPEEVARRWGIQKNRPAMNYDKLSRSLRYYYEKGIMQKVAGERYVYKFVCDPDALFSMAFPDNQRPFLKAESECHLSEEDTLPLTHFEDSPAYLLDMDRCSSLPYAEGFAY
Sequence of ELF1 (P32519 whole entry): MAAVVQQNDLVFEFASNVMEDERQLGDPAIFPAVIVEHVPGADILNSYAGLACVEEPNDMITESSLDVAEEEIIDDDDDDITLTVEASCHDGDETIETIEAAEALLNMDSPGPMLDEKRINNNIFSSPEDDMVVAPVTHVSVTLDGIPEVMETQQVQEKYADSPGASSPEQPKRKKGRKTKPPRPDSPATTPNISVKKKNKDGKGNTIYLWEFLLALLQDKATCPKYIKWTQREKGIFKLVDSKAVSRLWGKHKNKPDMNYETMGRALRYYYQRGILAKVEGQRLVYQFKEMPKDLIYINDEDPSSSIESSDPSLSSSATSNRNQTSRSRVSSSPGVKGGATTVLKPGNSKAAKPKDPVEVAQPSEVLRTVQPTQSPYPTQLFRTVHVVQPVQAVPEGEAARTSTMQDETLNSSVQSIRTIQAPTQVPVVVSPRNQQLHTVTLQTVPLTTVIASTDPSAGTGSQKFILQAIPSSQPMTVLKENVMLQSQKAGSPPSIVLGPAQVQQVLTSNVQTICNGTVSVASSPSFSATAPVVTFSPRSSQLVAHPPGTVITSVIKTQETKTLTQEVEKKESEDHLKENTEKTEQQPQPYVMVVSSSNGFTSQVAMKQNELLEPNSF

In the case of AACTTT, the binding signal [1] is reported as 1.38 fold enrichment (6-mer frequency, TF over GST control), the binding signal [2] is reported as 1.27 fold enrichment (6-mer frequency, TF over GST control) and the binding signal [3] is reported as 1.17 fold enrichment (6-mer frequency, TF over GST control). For the same sequence, the binding signal [4] was 1.16 fold enrichment (6-mer frequency, TF over GST control), the binding signal [5] was 1.23 fold enrichment (6-mer frequency, TF over GST control) and the binding signal [6] was 1.18 fold enrichment (6-mer frequency, TF over GST control). The binding signal [7] was 1.23 fold enrichment (6-mer frequency, TF over GST control), the binding signal [8] was 1.32 fold enrichment (6-mer frequency, TF over GST control) and the binding signal [9] was 1.2 fold enrichment (6-mer frequency, TF over GST control). For the same sequence, the binding signal [10] was 1.18 fold enrichment (6-mer frequency, TF over GST control), the binding signal [11] was 1.19 fold enrichment (6-mer frequency, TF over GST control) and the binding signal [12] was 1.68 fold enrichment (6-mer frequency, TF over GST control). The binding signal [13] was 1.45 fold enrichment (6-mer frequency, TF over GST control), the binding signal [14] was 1.19 fold enrichment (6-mer frequency, TF over GST control) and the binding signal [15] was 1.32 fold enrichment (6-mer frequency, TF over GST control). The binding signal [16] was 1.3 fold enrichment (6-mer frequency, TF over GST control), the binding signal [17] was 1.33 fold enrichment (6-mer frequency, TF over GST control) and the binding signal [18] was 1.27 fold enrichment (6-mer frequency, TF over GST control). The binding signal [19] was 1.23 fold enrichment (6-mer frequency, TF over GST control).
